From PubChem BioAssay (NCI)
Compounds without any hit were thinned out: in the full panel of roughly 83,000, 20% have a hit.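 For each line, cells grew in 96-well plates with the test compound present at a single concentration for 48 hours.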 Active and inactive are the calls of the source. How the source made its calls: active means growth percent below 10; inactive means the rest.

Key:
Experiment in all cases: NCI-60 one-dose screen, 48 h (100 = growth as untreated, 0 = no growth, -100 = all killed)
Conditions in all cases: 10 µM unless noted
EKVX NSCLC = test system: EKVX NSCLC
UO-31 renal = test system: UO-31 renal
TK-10 renal = test system: TK-10 renal
ACHN renal = test system: ACHN renal
CAKI-1 renal = test system: CAKI-1 renal
CCRF-CEM leukemia = test system: CCRF-CEM leukemia
MOLT-4 leukemia = test system: MOLT-4 leukemia
SR leukemia = test system: SR leukemia
RPMI-8226 leukemia = test system: RPMI-8226 leukemia
OVCAR-8 ovarian = test system: OVCAR-8 ovarian
OVCAR-5 ovarian = test system: OVCAR-5 ovarian
OVCAR-4 ovarian = test system: OVCAR-4 ovarian
SK-OV-3 ovarian = test system: SK-OV-3 ovarian
IGROV1 ovarian = test system: IGROV1 ovarian
OVCAR-3 ovarian = test system: OVCAR-3 ovarian
HS 578T breast = test system: HS 578T breast
NCI/ADR-RES ovarian = test system: NCI/ADR-RES ovarian
T-47D breast = test system: T-47D breast
A498 renal = test system: A498 renal

Measured: growth

COc1cc(N=Cc2sc(Nc3nccs3)nc2O)cc(OC)c1OC
inactive: EKVX NSCLC 82.2% | UO-31 renal 59% | TK-10 renal 224% | ACHN renal 86% | CAKI-1 renal 69% | CCRF-CEM leukemia 72% | MOLT-4 leukemia 78.2% | SR leukemia 63.9% | RPMI-8226 leukemia 81.6% | OVCAR-8 ovarian 81.2% | OVCAR-5 ovarian 103% | OVCAR-4 ovarian 82.9% | SK-OV-3 ovarian 104% | IGROV1 ovarian 66% | OVCAR-3 ovarian 82.8% | HS 578T breast 80.5% | NCI/ADR-RES ovarian 78.4% | T-47D breast 89.3%

CC(C)Sc1nc(Nc2ccc(S(N)(=O)=O)cc2)c(C#N)c(-c2ccc(F)cc2)n1
active: SR leukemia -36.9%
inactive: EKVX NSCLC 50.9% | CCRF-CEM leukemia 36.6% | MOLT-4 leukemia 49.9% | RPMI-8226 leukemia 58.1% | OVCAR-5 ovarian 67.3% | NCI/ADR-RES ovarian 32.5%

Cn1c(SCC(=O)Nc2ccc(-c3nc4ccc([N+](=O)[O-])cc4[nH]3)cc2)nc2ccccc2c1=O
inactive: EKVX NSCLC 84.5% | UO-31 renal 84.7% | ACHN renal 65.6% | CAKI-1 renal 45.9% | CCRF-CEM leukemia 86.8% | MOLT-4 leukemia 77.5% | SR leukemia 82.4% | RPMI-8226 leukemia 94.7% | OVCAR-8 ovarian 77.8% | OVCAR-5 ovarian 96% | OVCAR-4 ovarian 67.5% | SK-OV-3 ovarian 120% | IGROV1 ovarian 75.9% | OVCAR-3 ovarian 90.6% | HS 578T breast 81.5% | T-47D breast 72.1%

NS(=O)(=O)c1cccc(Nc2nc(SCC(=O)c3ccc(Cl)cc3)nc3ccccc23)c1
inactive: EKVX NSCLC 77.4% | UO-31 renal 84.2% | TK-10 renal 123% | ACHN renal 77.6% | CAKI-1 renal 62.3% | A498 renal 85.2% | CCRF-CEM leukemia 85.7% | MOLT-4 leukemia 82.8% | SR leukemia 59.2% | RPMI-8226 leukemia 65.4% | OVCAR-8 ovarian 39.9% | OVCAR-5 ovarian 116% | OVCAR-4 ovarian 22.5% | OVCAR-3 ovarian 85.8% | HS 578T breast 43.5% | T-47D breast 63.3%

O=C1NC(=C(Cl)Cl)/C(=N/S(=O)(=O)N2CCCCC2CC2(C(F)(F)F)N=N2)N1 (centres undefined)
active: ACHN renal -48.9% | CAKI-1 renal -65.4% | CCRF-CEM leukemia 4.21% | MOLT-4 leukemia -9.34% | SR leukemia -33.4% | RPMI-8226 leukemia -6.5% | OVCAR-4 ovarian -10.2% | OVCAR-3 ovarian -15.1%
inactive: EKVX NSCLC 59.2% | UO-31 renal 18.2% | TK-10 renal 63.4% | OVCAR-8 ovarian 17.6% | SK-OV-3 ovarian 136% | HS 578T breast 52.2% | NCI/ADR-RES ovarian 63.4% | T-47D breast 65.7%

CC(O)C(NC(=O)C1CCCN1C(=O)CNC(=O)C1CC(=O)NCC(=O)NC(Cc2c[nH]c3ccccc23)C(=O)NC(Cc2ccc(O)cc2)C(=O)NCC(=O)NC(CO)C(=O)NC(CCC(N)=O)C(=O)NC(Cc2c[nH]c3ccccc23)C(=O)N1)C(=O)NCC(=O)NC(CCC(N)=O)C(=O)NC(CCCNC(=N)N)C(=O)NC(CC(=O)O)C(=O)O (centres undefined)
inactive: EKVX NSCLC 100% | UO-31 renal 83.3% | TK-10 renal 116% | ACHN renal 96.2% | CAKI-1 renal 91.5% | CCRF-CEM leukemia 94.7% | MOLT-4 leukemia 104% | SR leukemia 94.5% | RPMI-8226 leukemia 83.5% | OVCAR-8 ovarian 101% | OVCAR-4 ovarian 99.8% | SK-OV-3 ovarian 106% | IGROV1 ovarian 105% | OVCAR-3 ovarian 102% | HS 578T breast 102% | NCI/ADR-RES ovarian 104% | T-47D breast 106%

CO/N=C1\CCc2c(sc(NC(=O)c3cccc(C(F)(F)F)c3)c2C(N)=O)C1
active: UO-31 renal -16.4% | TK-10 renal -17.1% | ACHN renal -23.7% | A498 renal -43.3% | OVCAR-4 ovarian -45.4% | OVCAR-3 ovarian 7.66% | HS 578T breast 5.79% | T-47D breast -18.5%
inactive: EKVX NSCLC 30.7% | CAKI-1 renal 11.3% | CCRF-CEM leukemia 67.9% | MOLT-4 leukemia 84.1% | SR leukemia 37.1% | RPMI-8226 leukemia 35.4% | OVCAR-8 ovarian 20.9% | OVCAR-5 ovarian 41.4% | IGROV1 ovarian 11.9%

COc1ccc(C(=O)/C=C/c2ccc(Oc3nc(NCCO)nc(N4CCOCC4)n3)c(OC)c2)cc1
inactive: EKVX NSCLC 90.1% | UO-31 renal 67.4% | TK-10 renal 140% | ACHN renal 62.5% | CAKI-1 renal 56% | MOLT-4 leukemia 10.6% | OVCAR-8 ovarian 69.6% | OVCAR-4 ovarian 81.8% | SK-OV-3 ovarian 108% | OVCAR-3 ovarian 101% | HS 578T breast 78.1% | NCI/ADR-RES ovarian 82.9% | T-47D breast 94.1%
active: CCRF-CEM leukemia 9.43% | SR leukemia 5.16% | RPMI-8226 leukemia 9.42%

CN(C)CCCNc1c2ccc(Cl)cc2nc2c1oc1ccccc12
inactive: UO-31 renal 12.3% | SK-OV-3 ovarian 42% | OVCAR-3 ovarian 31% | HS 578T breast 37% | T-47D breast 46.3%
active: EKVX NSCLC -26.7% | ACHN renal -36.5% | CAKI-1 renal 6.06% | A498 renal 8.64% | MOLT-4 leukemia -1.03% | SR leukemia -18.8% | RPMI-8226 leukemia -21.1% | OVCAR-8 ovarian -17.9% | OVCAR-5 ovarian 1.91% | OVCAR-4 ovarian 8.04% | IGROV1 ovarian -13% | NCI/ADR-RES ovarian 2.84%

Cc1ccc(CNS(=O)(=O)/N=C2\NC(=O)NC2=C(Cl)Cl)cc1
inactive: EKVX NSCLC 95.6% | UO-31 renal 84.7% | ACHN renal 73% | CAKI-1 renal 94.6% | A498 renal 56.7% | CCRF-CEM leukemia 16.1% | MOLT-4 leukemia 21% | SR leukemia 69.5% | RPMI-8226 leukemia 14.5% | OVCAR-8 ovarian 91.2% | OVCAR-5 ovarian 96.7% | OVCAR-4 ovarian 98.7% | IGROV1 ovarian 101% | OVCAR-3 ovarian 88.2% | HS 578T breast 66.1% | T-47D breast 48.7%

COc1cc2nc(-c3ccc(C(F)(F)F)cc3)cc(OCCCNCC3CCCO3)c2cc1OC (centres undefined)
active: CAKI-1 renal 8.44% | SR leukemia 8.68% | RPMI-8226 leukemia -13.1%
inactive: EKVX NSCLC 61.5% | UO-31 renal 35.9% | ACHN renal 31.9% | A498 renal 17.9% | CCRF-CEM leukemia 28.6% | MOLT-4 leukemia 14.3% | OVCAR-8 ovarian 35.6% | OVCAR-5 ovarian 40.6% | OVCAR-4 ovarian 62.4% | IGROV1 ovarian 28.5% | OVCAR-3 ovarian 65.4% | HS 578T breast 55.6% | NCI/ADR-RES ovarian 41.4% | T-47D breast 38%

O=C(N/N=C/c1ccc(Cl)s1)c1[nH]c2ccc(Br)cc2c1-c1ccccc1
active: SR leukemia 9.05% | RPMI-8226 leukemia 5.6% | OVCAR-8 ovarian 2.09%
inactive: EKVX NSCLC 41.7% | UO-31 renal 46.2% | TK-10 renal 111% | ACHN renal 25.3% | CAKI-1 renal 23.8% | CCRF-CEM leukemia 10.9% | MOLT-4 leukemia 14.1% | OVCAR-5 ovarian 52.9% | OVCAR-4 ovarian 69.5% | SK-OV-3 ovarian 29.6% | OVCAR-3 ovarian 20.8% | HS 578T breast 27% | NCI/ADR-RES ovarian 17.2% | T-47D breast 64.7%

Cc1cc(C(=O)Nc2sc3c(c2C(N)=O)CCC(=O)C3)ccc1OCCN1CCCCC1
inactive: EKVX NSCLC 107% | UO-31 renal 94.8% | TK-10 renal 148% | ACHN renal 91.1% | CAKI-1 renal 98.3% | A498 renal 120% | CCRF-CEM leukemia 77.1% | MOLT-4 leukemia 51.9% | SR leukemia 81.6% | RPMI-8226 leukemia 85.7% | OVCAR-8 ovarian 101% | OVCAR-5 ovarian 119% | OVCAR-4 ovarian 108% | IGROV1 ovarian 91% | OVCAR-3 ovarian 97.7% | HS 578T breast 102% | T-47D breast 89.4%

Clc1ccc2oc3c(NCCCN4CCOCC4)c4ccccc4nc3c2c1
active: MOLT-4 leukemia 4.08% | SR leukemia 1.91%
inactive: EKVX NSCLC 37.9% | UO-31 renal 24.2% | ACHN renal 13.4% | CAKI-1 renal 12.8% | CCRF-CEM leukemia 27.6% | RPMI-8226 leukemia 11.4% | OVCAR-8 ovarian 23.3% | OVCAR-5 ovarian 30% | OVCAR-4 ovarian 36.9% | SK-OV-3 ovarian 57.8% | IGROV1 ovarian 16.9% | OVCAR-3 ovarian 64.5% | HS 578T breast 37.8% | NCI/ADR-RES ovarian 29.2% | T-47D breast 51.7%

Nc1nc(N)c2c(n1)NC(c1ccc(F)cc1)CC(c1ccc(Nc3nc(NCCO)nc(Nc4ccc(Cl)cc4)n3)cc1)=N2 (centres undefined)
inactive: EKVX NSCLC 42.5% | UO-31 renal 34.8% | ACHN renal 39.5% | CAKI-1 renal 40.9% | OVCAR-8 ovarian 29% | OVCAR-5 ovarian 72% | SK-OV-3 ovarian 84% | OVCAR-3 ovarian 14.1% | HS 578T breast 42.8% | NCI/ADR-RES ovarian 64.5% | T-47D breast 60%
active: CCRF-CEM leukemia -13.8% | MOLT-4 leukemia -17.5% | SR leukemia -17.9% | RPMI-8226 leukemia -37.6% | OVCAR-4 ovarian 3.03% | IGROV1 ovarian -25.9%

COc1ccc(/C=N/NC(=O)c2[nH]c3ccc(Br)cc3c2-c2ccccc2)o1
active: OVCAR-8 ovarian -12.2%
inactive: EKVX NSCLC 37.8% | UO-31 renal 46.1% | ACHN renal 28.1% | CAKI-1 renal 26.3% | CCRF-CEM leukemia 15.4% | MOLT-4 leukemia 17% | SR leukemia 17.7% | RPMI-8226 leukemia 12.5% | OVCAR-5 ovarian 39.9% | OVCAR-4 ovarian 68% | SK-OV-3 ovarian 38.1% | IGROV1 ovarian 19.7% | HS 578T breast 11.5% | NCI/ADR-RES ovarian 19.9% | T-47D breast 78.4%

Cc1ccccc1NC(=O)/C=C/c1ccc(OCCOc2ccc3c(C)cc(=O)oc3c2)cc1
inactive: EKVX NSCLC 107% | UO-31 renal 99.6% | TK-10 renal 132% | ACHN renal 89.4% | CAKI-1 renal 95.1% | CCRF-CEM leukemia 95.7% | MOLT-4 leukemia 93.2% | SR leukemia 61.3% | RPMI-8226 leukemia 94% | OVCAR-8 ovarian 64.9% | OVCAR-5 ovarian 103% | OVCAR-4 ovarian 75.5% | SK-OV-3 ovarian 77.6% | IGROV1 ovarian 103% | HS 578T breast 61.2% | NCI/ADR-RES ovarian 84.6% | T-47D breast 84.1%
